Measurements as given in PubChem BioAssay.
Activity calls are given as the source filed them.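 The calls were made as follows, unless noted: active = inhibition above 20% together with a positive visual image hit; inconclusive = visual image hit but inhibition not above 20%; inactive = no visual image hit.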

Tests used:
[1] = inhibitors of TNFa-induced NFkB p65 translocation, primary screen, imaging, HUVEC, MLSMR starter and 10KST1 sets (AID 438); conditions: HUVEC TNFa-induced p65 nuclear translocation; cell count: measured here: nuclei count (cytotoxicity indicator), at 2.08 µM; inhibition: at 2 µM, stronger effect = higher value, 0% TNFa-plus-vehicle, 100% no-TNFa wells;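 also: compound added about 3h40 before a 20 min TNFalpha stimulation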;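 as to inhibition: signal is the nuclear over cytoplasmic p65 intensity ratio per well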
[2] = inhibitors of mutant huntingtin aggregation, primary screen, imaging, exon1htt(103Q)mCFP cells, high-content imaging (AID 483;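 active = visual image review flags a hit and inhibition of aggregation exceeds 20%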;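 also: compound exposure lasted 3 days before fixation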;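 as to nuclei count: percent of the per-plate median nuclei count of sample wells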); conditions: exon1htt(103Q)mCFP cell line, aggregate imaging, at 2 µM; inhibition of aggregation: stronger effect = higher value; nuclei count: measured here: cell count, toxicity
[3] = inhibitors of E-selectin induction by TNFa, primary screen, imaging, HUVEC, immunofluorescence, MLSMR starter and 10KST1 sets (AID 487;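 active = visually confirmed hit in the image check and inhibition above 20%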;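 as to inhibition: signal is fraction of cell area covered by stained E-selectin grains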;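 as to nuclei count: 100% = median nuclei count of all wells on the same plate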); conditions: HUVEC TNFalpha-induced E-selectin immunofluorescence imaging, at 2 µM; inhibition: stronger effect = higher value; nuclei count: measured here: cell number, toxicity
[4] = molecular target: Voltage-gated potassium channel subunit beta-2 (Rattus norvegicus) (UniProt P62483); test: KvBeta enzyme negative modulators, primary screen, biochemical, NADPH fluorescence (AID 622;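 active = fluorescence slope higher than the sample average by over 3 SD, cut at about -0.22 in these data, passing the limit was not always enough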;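 also: slope of raw intensity against log time taken from 70 to 1610 s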); conditions: recombinant KvBeta, 4-cyanobenzaldehyde reduction, at 10 µM, stronger effect = higher value
Voltage-gated potassium channel subunit beta-2 (Rattus norvegicus), sequence (P62483 whole entry, looked up): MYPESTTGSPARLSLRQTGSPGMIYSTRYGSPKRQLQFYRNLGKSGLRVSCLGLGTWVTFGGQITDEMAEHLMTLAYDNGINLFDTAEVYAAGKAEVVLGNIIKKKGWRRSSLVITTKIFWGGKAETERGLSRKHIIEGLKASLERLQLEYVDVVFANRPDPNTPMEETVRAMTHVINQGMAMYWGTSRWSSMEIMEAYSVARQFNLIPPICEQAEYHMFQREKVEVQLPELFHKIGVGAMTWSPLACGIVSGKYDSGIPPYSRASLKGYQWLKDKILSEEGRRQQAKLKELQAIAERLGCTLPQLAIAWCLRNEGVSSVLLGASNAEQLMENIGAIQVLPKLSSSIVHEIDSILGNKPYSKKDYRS

[5] = molecular target: Voltage-gated potassium channel subunit beta-2 (Rattus norvegicus) (UniProt P62483); test: KvBeta positive modulators, primary screen, biochemical, NADPH fluorescence (AID 623;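 active = NADPH fluorescence slope more negative than the mean of all samples by about 3 SD, 99.7% confidence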;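 also: fluorescence intensity change per second fitted from 20 to 320 s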); conditions: Recombinant KvBeta, NADPH fluorescence decrease slope, 10 min; at 10 µM; stronger effect = lower value
[6] = molecular target: Alpha-2C adrenergic receptor (Homo sapiens) (UniProt P18825); test: modulators of alpha2C/GIRK thallium flux, primary screen, cell-based, HEK293 alpha2C/GIRK1/2 (AID 624;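 active = fluorescence slope after compound addition differing from the mean of all screened samples at 99.7% confidence, in either direction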;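 also: slope of fluorescence ratio to pre-addition baseline per second over 15 to 24 s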); conditions: thallium flux BTC fluorescence, at 10 µM, actives lie on both sides
Alpha-2C adrenergic receptor (Homo sapiens), sequence (P18825 whole entry, looked up): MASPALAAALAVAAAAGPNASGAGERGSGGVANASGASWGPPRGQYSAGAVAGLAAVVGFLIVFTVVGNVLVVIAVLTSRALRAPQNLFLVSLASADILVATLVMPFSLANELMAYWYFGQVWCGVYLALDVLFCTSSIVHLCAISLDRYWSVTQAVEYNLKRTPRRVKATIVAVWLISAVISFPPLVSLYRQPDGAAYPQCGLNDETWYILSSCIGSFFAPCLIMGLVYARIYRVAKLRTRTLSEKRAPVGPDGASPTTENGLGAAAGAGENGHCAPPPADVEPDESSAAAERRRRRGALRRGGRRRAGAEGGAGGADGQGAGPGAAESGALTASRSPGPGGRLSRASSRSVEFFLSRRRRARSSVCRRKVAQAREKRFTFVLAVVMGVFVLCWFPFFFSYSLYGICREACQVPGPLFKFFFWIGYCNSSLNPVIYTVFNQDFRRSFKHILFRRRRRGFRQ

[7] = inhibitors of Sendai virus-induced IRF3 signaling, primary screen, TLR/RLR signaling modifier project, cell-based, Sendai virus stimulus, luciferase, 10K MLSCN set (AID 602276;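 active = inhibition at or above 50% at 10 µM; inactive = inhibition below 50%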;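 also: firefly luciferase from ISG56 promoter only with Renilla not read in this screen; 0% = Sendai virus plus DMSO and 100% = medium plus DMSO without virus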); conditions: HEK293 RL24 IRF3 luciferase reporter, at 10 µM, stronger effect = higher value
[8] = inhibitors of poly I:C-induced TLR3 signaling, primary screen, cell-based, poly I:C stimulus, luciferase, 10K MLSCN set (AID 602277;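 active = inhibition of the reporter signal at or above 50%; inactive = inhibition below 50%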); conditions: HEK293-TLR3 RL24 IRF3 luciferase reporter, at 10 µM, stronger effect = higher value
[9] = DUSP6 inhibitors restoring Erk phosphorylation by chemical complementation, primary imaging in DUSP6-transfected HeLa (AID 609;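 active = compounds giving at least 50% inhibition in the cell-based MKP-3 phosphatase rescue imaging test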;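 as to inhibition: phospho-Erk level distribution per well compared with pooled transfected vehicle control wells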); conditions: HeLa MKP-3 transfected, phospho-Erk imaging KS statistic, at 10 µM, cells stimulated with TPA for 15 min
[10] = molecular target: Dual specificity protein phosphatase 6 (Homo sapiens) (UniProt Q16828); test: as above; conditions: HeLa MKP-3 transfected, phospho-Erk imaging KS statistic; at 10 µM; stronger effect = higher value; cells stimulated with TPA for 15 min
Dual specificity protein phosphatase 6 (Homo sapiens), sequence (Q16828 whole entry, looked up): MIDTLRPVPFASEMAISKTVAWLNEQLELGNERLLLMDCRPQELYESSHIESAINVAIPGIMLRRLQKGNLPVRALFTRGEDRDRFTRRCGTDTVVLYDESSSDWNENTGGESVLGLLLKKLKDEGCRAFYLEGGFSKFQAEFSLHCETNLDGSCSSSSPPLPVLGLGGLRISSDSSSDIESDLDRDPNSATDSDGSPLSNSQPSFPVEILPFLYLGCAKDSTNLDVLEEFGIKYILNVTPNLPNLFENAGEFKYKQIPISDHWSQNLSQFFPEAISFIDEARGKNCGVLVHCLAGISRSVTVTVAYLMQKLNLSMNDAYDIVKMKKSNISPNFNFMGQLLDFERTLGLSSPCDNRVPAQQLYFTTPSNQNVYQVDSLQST

[11] = molecular target: Muscarinic acetylcholine receptor M4 (Homo sapiens) (UniProt P08173); test: compounds altering M4/GIRK thallium flux, either direction, primary screen, M4 allosteric agonist project, cell-based, HEK293 M4/GIRK, BTC-AM (AID 625;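 active = fluorescence slope after compound addition differing from the mean of all tested samples at 99.7% confidence, mostly higher but some lower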;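 also: thallium influx through GIRK channels coupled to M4 in HEK293 cells with BTC-AM dye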); conditions: at 10 µM, actives lie on both sides
Muscarinic acetylcholine receptor M4 (Homo sapiens), sequence (P08173 whole entry, looked up): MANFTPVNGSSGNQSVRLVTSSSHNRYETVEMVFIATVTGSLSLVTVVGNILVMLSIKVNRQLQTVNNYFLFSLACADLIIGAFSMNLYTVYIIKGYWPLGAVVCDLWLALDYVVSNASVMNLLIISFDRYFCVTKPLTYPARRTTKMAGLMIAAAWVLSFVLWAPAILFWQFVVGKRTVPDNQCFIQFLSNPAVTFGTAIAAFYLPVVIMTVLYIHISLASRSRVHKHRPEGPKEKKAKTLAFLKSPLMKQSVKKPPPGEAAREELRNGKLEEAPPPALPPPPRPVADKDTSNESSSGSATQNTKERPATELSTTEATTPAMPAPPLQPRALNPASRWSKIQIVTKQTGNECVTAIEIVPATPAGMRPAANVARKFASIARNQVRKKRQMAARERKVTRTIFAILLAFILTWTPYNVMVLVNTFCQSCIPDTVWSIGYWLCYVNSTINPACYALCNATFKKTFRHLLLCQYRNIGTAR

[12] = inhibitors of larval lipid processing in zebrafish, primary screen, whole organism, PED6 fluorescence, gall bladder and intestine (AID 686;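 active = a full or partial loss of lipid-probe fluorescence in the fish gall bladder, intestine or both, judged by eye; inactive = no fluorescence loss, or compound toxic to the fish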;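 also: larvae 5 to 7 days old with five fish per well; signal comes from phospholipase A2 cleavage of quenched PED6 carried via bile; overnight exposure to compound and PED6 before scoring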); conditions: Zebrafish larvae PED6 lipid processing, fluorescence scoring; screened at 20 µM (by protocol)
[13] = inhibitors of Chlamydomonas gravitaxis, primary screen, whole organism, Chlamydomonas reinhardtii, WT vs cilia-less mutant, absorbance, 96-well (AID 463189;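 active = inhibition at or above 50% relative to wild type and mutant plate controls; inactive = inhibition below 50%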;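 also: 0% = wild type cc124 cells in DMSO and 100% = ciliumless bld1 mutant cells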); conditions: OD600 absorbance, 2 days, at 10 µM, stronger effect = higher value
[14] = measured here: cell density z-score
[15] = measured here: nuclear c-Myc green intensity z-score
[16] = measured here: nuclear pErk red intensity z-score, stronger effect = higher value

CC(C)CN(C(=O)c1ccc(=O)n(C)n1)c1nc2ccccc2s1
cell count [1]: 369 | inhibition [1]: 4.8% (inactive) | inhibition of aggregation [2]: -17.5% (inactive) | nuclei count [2]: 93.5% | inhibition [3]: -5.9% (inactive) | nuclei count [3]: 112% | fluorescence slope [4]: -0.332 (inactive) | NADPH fluorescence slope [5]: -7.5e-05 (inactive) | slope [6]: 0.00541 (inactive) | inhibition [7]: -18.6% (inactive) | inhibition [8]: -44.4% (inactive)

Cn1c(SCC(=O)O)nnc1C1CCCCC1
cell count [1]: 396 | inhibition [1]: 1.6% (inactive) | inhibition of aggregation [2]: -3.7% (inactive) | nuclei count [2]: 99.2% | inhibition [3]: -65.8% (inactive) | nuclei count [3]: 105% | fluorescence slope [4]: -0.515 (inactive) | NADPH fluorescence slope [5]: -8.3e-06 (inactive) | slope [6]: 0.0074 (inactive) | inhibition [7]: -46.6% (inactive) | inhibition [8]: -23.7% (inactive)

COc1ccc(-c2nc3n(n2)C(=O)CC(c2ccco2)S3)cc1 (configuration not stated)
cell count [1]: 666 | inhibition [1]: -10.3% (inactive) | nuclei count [3]: 135% | z-score [9, 14]: -1.15 | z-score [9, 15]: -1.31 | z-score [9, 16]: -2.71 | inhibition [10]: -11.5% (inactive) | fluorescence slope [4]: -0.466 (inactive) | NADPH fluorescence slope [5]: -5.1e-05 (inactive) | fluorescence slope [11]: 0.00655 (inactive) | outcome [12]: inactive | inhibition [13]: -9.22% (inactive)

CCc1nnc(NC(=O)C2CCCN2S(=O)(=O)c2ccc(C)cc2)s1 (configuration not stated)
cell count [1]: 445 | inhibition [1]: -8.4% (inactive) | inhibition of aggregation [2]: 24.1% (inactive) | nuclei count [2]: 60.3% | inhibition [3]: 25.4% (inactive) | nuclei count [3]: 123% | fluorescence slope [4]: -0.41 (inactive) | NADPH fluorescence slope [5]: 1.6e-05 (inactive) | slope [6]: 0.00581 (inactive) | inhibition [7]: 2.82% (inactive) | inhibition [8]: 15.9% (inactive)

O=C(CCN1C(=O)COc2ccccc21)NCCCN1CCN(c2ccccc2F)CC1
cell count [1]: 660 | inhibition [1]: -7.1% (inactive) | inhibition of aggregation [2]: -1.6% (inactive) | nuclei count [2]: 73.9% | inhibition [3]: -82.2% (inactive) | nuclei count [3]: 93.3% | fluorescence slope [4]: -0.425 (inactive) | NADPH fluorescence slope [5]: -2.7e-05 (inactive) | slope [6]: 0.004 (inactive) | inhibition [7]: 11.7% (inactive) | inhibition [8]: 15% (inactive)

COC(=O)CCCCCc1ccc(C(C)=O)s1
cell count [1]: 350 | inhibition [1]: -6.3% (inactive) | inhibition of aggregation [2]: 10.5% (inactive) | nuclei count [2]: 101% | inhibition [3]: -65.9% (inactive) | nuclei count [3]: 120% | fluorescence slope [4]: -0.496 (inactive) | NADPH fluorescence slope [5]: -3.1e-05 (inactive) | slope [6]: 0.00508 (inactive) | inhibition [7]: 16.6% (inactive) | inhibition [8]: 15.4% (inactive)

Cc1ccc(-c2nc(=S)c3c(n2Cc2ccco2)CCCC3)cc1
cell count [1]: 320 | inhibition [1]: 1% (inactive) | inhibition of aggregation [2]: -7.2% (inactive) | nuclei count [2]: 77.9% | inhibition [3]: -22.3% (inactive) | nuclei count [3]: 85.5% | fluorescence slope [4]: -0.485 (inactive) | NADPH fluorescence slope [5]: -0.00017 (inactive) | slope [6]: 0.00678 (inactive) | inhibition [7]: 16% (inactive) | inhibition [8]: 27.9% (inactive)

CCOc1cc2[nH]c(=O)n(CCC(=O)NCCc3ccc(OC)c(OC)c3)c(=O)c2cc1OCC
cell count [1]: 313 | inhibition [1]: -2.1% (inactive) | inhibition of aggregation [2]: -0.3% (inactive) | nuclei count [2]: 103% | inhibition [3]: -19.2% (inactive) | nuclei count [3]: 122% | fluorescence slope [4]: -0.514 (inactive) | NADPH fluorescence slope [5]: 2.8e-05 (inactive) | slope [6]: 0.00653 (inactive) | inhibition [7]: 8.69% (inactive) | inhibition [8]: 16.7% (inactive)

COCCOC(=O)c1[nH]c2c(c1C)C(=O)CC(c1ccco1)C2 (configuration not stated)
cell count [1]: 930 | inhibition [1]: 12.1% (inactive) | inhibition of aggregation [2]: -345% (inactive) | nuclei count [2]: 2.7% | inhibition [3]: -169% (inactive) | nuclei count [3]: 95.8% | fluorescence slope [4]: -0.568 (inactive) | NADPH fluorescence slope [5]: -6.8e-06 (inactive) | slope [6]: 0.00646 (inactive) | inhibition [7]: 14.2% (inactive) | inhibition [8]: 77.7% (active)

CC(C)c1nnc(NC(=O)c2ccc(N3C(=O)CCC3=O)cc2)s1
cell count [1]: 627 | inhibition [1]: -8% (inactive) | inhibition of aggregation [2]: 13.9% (inactive) | nuclei count [2]: 110% | inhibition [3]: -36.4% (inactive) | nuclei count [3]: 119% | fluorescence slope [4]: -0.407 (inactive) | NADPH fluorescence slope [5]: 9.4e-07 (inactive) | slope [6]: 0.00608 (inactive) | inhibition [7]: 4.17% (inactive) | inhibition [8]: -7.88% (inactive)

CCOC(=O)C1(c2ccccc2)NC(c2ccc(N(C)C)cc2)C2C(=O)N(C)C(=O)C21 (configuration not stated)
cell count [1]: 450 | inhibition [1]: -4% (inactive) | inhibition of aggregation [2]: 3.8% (inactive) | nuclei count [2]: 116% | inhibition [3]: -87.1% (inactive) | nuclei count [3]: 93.2% | fluorescence slope [4]: -0.31 (inactive) | NADPH fluorescence slope [5]: -6.3e-05 (inactive) | slope [6]: 0.00476 (inactive) | inhibition [7]: 14.4% (inactive) | inhibition [8]: 22.7% (inactive)

Cc1cccn2c(=O)c(/C=C(\C#N)S(=O)(=O)c3ccccc3)c(N3CCN(C)CC3)nc12
cell count [1]: 468 | inhibition [1]: -9.2% (inactive) | nuclei count [3]: 183% | z-score [9, 14]: -0.688 | z-score [9, 15]: -1.21 | z-score [9, 16]: -0.646 | inhibition [10]: 7.7% (inactive) | fluorescence slope [4]: -0.457 (inactive) | NADPH fluorescence slope [5]: -6e-05 (inactive) | fluorescence slope [11]: 0.00316 (inactive) | outcome [12]: inactive | inhibition [13]: 1.87% (inactive)

CCc1nc2sc3ccccc3c(=O)c2c(=O)n1Cc1ccco1
cell count [1]: 577 | inhibition [1]: 14.3% (inactive) | inhibition of aggregation [2]: -3.1% (inactive) | nuclei count [2]: 87.2% | inhibition [3]: 4.8% (inactive) | nuclei count [3]: 112% | fluorescence slope [4]: -0.568 (inactive) | NADPH fluorescence slope [5]: -3.8e-05 (inactive) | slope [6]: 0.00576 (inactive) | inhibition [7]: -14.6% (inactive) | inhibition [8]: -14.8% (inactive)

Cc1cc(NS(=O)(=O)c2ccc(NC(=O)COc3ccccc3C(C)C)cc2)no1
cell count [1]: 579 | inhibition [1]: -12.7% (inactive) | inhibition of aggregation [2]: 17.6% (inactive) | nuclei count [2]: 72.3% | inhibition [3]: -2.6% (inactive) | nuclei count [3]: 116% | fluorescence slope [4]: -0.555 (inactive) | NADPH fluorescence slope [5]: -3.3e-05 (inactive) | slope [6]: 0.00559 (inactive) | inhibition [7]: 14.6% (inactive) | inhibition [8]: 39.1% (inactive)

CCOC(=O)c1[nH]c(C)c(C(=O)NCc2ccccn2)c1C
cell count [1]: 664 | inhibition [1]: -2.8% (inactive) | inhibition of aggregation [2]: -6.6% (inactive) | nuclei count [2]: 87.7% | inhibition [3]: -173% (inactive) | nuclei count [3]: 114% | fluorescence slope [4]: -0.51 (inactive) | NADPH fluorescence slope [5]: -0.000223 (inactive) | slope [6]: 0.00562 (inactive) | inhibition [7]: 17.5% (inactive) | inhibition [8]: 14.1% (inactive)
